Compound: C#CCNC(=O)CCSSCCC(=O)NCCc1ccc(C=O)c(C=O)c1
Assay: lysine labeling ratio R10:1 (500 µM / 50 µM probe), SILAC-ABPP in living cells; higher = lower intrinsic lysine reactivity toward the probe, active = 2 or less
Settings: HeLa; probe concentrations 500 vs 50 µM
Summary of the method: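 With forward and reverse label swaps, light and heavy SILAC HeLa cells, alive and in PBS at room temperature, were exposed to either 500 µM or 50 µM of an alkyne-tagged lysine probe bearing a disulfide link. After mixing, lysates were clicked to biotin-azide, cut with trypsin, pulled down on neutravidin, freed with DTT, alkylated and analysed on a TIMS-TOF Pro by LC-MS/MS. The per-lysine value R is the median over forward and reverse replicates of the filtered median high-probe/low-probe MS1 peptide ratio. It is capped at 20.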

UniProt Q29983, sequence (Q29983 whole entry): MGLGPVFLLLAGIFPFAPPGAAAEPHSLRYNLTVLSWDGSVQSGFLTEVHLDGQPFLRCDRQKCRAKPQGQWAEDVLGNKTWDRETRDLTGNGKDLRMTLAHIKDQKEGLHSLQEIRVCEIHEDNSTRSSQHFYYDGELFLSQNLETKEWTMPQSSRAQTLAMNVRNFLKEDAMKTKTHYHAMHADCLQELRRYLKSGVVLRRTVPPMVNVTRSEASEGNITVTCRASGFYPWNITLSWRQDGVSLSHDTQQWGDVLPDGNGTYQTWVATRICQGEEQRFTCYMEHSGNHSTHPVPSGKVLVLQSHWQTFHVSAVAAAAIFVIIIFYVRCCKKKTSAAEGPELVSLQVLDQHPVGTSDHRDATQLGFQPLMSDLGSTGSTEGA
UniProt O00468, sequence (O00468 whole entry): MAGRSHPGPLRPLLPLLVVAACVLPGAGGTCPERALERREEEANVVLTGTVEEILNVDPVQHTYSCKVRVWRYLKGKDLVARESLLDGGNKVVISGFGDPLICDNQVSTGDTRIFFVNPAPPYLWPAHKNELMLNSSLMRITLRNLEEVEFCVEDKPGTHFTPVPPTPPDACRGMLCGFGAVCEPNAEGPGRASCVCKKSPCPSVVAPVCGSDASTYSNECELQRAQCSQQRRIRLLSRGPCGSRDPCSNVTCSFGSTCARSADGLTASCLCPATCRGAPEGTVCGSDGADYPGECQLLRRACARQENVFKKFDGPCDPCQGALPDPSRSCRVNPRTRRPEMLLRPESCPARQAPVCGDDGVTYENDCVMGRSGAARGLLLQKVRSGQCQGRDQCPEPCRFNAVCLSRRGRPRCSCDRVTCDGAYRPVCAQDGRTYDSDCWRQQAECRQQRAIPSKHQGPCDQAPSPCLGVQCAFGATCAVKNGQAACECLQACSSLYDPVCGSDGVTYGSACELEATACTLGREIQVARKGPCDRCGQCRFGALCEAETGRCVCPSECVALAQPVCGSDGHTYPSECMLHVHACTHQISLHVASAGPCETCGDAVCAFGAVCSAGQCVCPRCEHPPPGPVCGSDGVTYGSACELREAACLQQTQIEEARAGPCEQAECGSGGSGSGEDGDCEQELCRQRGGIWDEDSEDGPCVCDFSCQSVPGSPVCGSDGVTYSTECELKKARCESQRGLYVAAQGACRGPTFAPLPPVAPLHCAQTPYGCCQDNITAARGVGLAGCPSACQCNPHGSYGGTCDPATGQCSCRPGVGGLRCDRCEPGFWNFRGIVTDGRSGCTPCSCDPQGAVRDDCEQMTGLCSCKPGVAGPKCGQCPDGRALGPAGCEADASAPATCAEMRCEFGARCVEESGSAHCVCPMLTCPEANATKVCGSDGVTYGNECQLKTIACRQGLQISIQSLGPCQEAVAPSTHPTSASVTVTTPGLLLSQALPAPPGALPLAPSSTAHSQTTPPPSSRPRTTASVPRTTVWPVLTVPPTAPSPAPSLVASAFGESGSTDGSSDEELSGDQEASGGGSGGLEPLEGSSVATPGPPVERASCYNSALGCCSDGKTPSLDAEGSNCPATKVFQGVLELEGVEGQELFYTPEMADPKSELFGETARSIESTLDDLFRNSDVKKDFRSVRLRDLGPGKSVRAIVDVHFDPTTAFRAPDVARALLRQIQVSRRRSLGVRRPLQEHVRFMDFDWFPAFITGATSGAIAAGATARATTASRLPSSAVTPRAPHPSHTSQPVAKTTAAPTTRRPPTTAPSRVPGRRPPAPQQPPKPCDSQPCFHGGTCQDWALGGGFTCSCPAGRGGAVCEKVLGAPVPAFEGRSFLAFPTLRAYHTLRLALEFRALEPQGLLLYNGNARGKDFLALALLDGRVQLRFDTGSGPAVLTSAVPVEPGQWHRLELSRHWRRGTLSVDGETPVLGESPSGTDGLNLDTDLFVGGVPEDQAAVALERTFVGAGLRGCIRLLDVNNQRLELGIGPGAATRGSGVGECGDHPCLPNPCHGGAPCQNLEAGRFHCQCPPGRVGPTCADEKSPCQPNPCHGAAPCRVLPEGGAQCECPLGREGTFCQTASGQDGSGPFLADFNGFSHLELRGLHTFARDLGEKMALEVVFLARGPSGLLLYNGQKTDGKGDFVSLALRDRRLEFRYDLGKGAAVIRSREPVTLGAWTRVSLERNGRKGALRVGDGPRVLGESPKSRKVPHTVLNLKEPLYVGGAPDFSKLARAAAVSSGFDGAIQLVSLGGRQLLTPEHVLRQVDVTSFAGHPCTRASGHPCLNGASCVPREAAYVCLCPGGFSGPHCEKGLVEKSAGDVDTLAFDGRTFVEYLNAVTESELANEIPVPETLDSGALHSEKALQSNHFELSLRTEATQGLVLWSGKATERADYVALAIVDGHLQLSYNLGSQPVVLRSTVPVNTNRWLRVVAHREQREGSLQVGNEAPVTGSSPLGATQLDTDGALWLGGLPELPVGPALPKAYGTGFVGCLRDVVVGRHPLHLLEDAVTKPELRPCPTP
UniProt P11142, sequence (P11142 whole entry, looked up): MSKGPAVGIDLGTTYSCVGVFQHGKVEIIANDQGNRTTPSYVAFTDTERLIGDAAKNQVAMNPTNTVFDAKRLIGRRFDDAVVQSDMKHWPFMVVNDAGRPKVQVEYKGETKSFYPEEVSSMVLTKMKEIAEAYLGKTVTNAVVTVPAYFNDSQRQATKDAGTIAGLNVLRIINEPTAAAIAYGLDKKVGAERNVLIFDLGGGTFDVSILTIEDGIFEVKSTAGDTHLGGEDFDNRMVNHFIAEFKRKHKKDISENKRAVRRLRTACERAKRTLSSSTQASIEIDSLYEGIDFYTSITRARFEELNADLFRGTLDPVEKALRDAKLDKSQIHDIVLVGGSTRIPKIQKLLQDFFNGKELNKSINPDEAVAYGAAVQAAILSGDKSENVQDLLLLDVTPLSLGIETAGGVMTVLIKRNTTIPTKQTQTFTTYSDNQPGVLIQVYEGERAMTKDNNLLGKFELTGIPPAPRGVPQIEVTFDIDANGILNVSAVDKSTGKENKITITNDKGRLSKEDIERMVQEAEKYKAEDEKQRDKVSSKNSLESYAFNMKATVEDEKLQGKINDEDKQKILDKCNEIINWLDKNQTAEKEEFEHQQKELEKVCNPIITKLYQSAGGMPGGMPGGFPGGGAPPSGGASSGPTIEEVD
UniProt Q96PD2, sequence (Q96PD2 whole entry): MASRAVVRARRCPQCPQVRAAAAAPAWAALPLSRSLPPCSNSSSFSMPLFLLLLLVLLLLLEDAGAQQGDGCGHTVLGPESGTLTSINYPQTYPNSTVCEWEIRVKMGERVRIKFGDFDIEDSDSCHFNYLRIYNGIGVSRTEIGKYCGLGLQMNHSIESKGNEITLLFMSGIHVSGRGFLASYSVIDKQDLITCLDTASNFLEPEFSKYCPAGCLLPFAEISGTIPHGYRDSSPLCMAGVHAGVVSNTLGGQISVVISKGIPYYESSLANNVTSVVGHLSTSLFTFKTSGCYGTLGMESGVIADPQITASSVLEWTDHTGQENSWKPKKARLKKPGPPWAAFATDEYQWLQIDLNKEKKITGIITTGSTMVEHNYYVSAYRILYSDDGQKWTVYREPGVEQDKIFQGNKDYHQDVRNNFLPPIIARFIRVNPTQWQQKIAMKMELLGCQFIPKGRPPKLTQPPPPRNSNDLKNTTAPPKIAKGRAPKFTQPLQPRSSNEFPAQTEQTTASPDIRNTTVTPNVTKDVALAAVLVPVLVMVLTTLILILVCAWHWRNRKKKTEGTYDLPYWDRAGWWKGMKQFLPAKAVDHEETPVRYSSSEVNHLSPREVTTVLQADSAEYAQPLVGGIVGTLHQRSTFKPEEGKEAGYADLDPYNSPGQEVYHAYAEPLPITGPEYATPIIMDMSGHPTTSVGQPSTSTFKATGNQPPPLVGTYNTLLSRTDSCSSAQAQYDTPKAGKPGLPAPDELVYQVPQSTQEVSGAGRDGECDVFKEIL
UniProt P61088, sequence (P61088 whole entry): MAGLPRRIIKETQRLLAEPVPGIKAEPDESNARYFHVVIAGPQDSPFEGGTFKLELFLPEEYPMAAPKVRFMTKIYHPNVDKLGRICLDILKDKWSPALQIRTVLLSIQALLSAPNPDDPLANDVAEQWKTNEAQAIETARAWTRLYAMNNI
UniProt Q9NQS3, sequence (Q9NQS3 whole entry, looked up): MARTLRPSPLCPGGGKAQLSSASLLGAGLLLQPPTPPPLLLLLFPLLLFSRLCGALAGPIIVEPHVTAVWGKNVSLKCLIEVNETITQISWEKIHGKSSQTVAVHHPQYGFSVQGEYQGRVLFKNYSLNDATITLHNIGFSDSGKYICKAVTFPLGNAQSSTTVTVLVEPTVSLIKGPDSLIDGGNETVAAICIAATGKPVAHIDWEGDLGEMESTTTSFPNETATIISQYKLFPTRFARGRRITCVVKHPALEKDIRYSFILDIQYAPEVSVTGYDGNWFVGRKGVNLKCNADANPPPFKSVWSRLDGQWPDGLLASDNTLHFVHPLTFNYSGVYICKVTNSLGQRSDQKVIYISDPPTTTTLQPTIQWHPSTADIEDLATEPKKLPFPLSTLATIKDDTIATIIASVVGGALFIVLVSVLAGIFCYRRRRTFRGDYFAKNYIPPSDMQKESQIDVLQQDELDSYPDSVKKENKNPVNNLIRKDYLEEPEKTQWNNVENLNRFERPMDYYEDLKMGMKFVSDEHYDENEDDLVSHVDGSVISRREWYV
UniProt P06733, sequence (P06733 whole entry): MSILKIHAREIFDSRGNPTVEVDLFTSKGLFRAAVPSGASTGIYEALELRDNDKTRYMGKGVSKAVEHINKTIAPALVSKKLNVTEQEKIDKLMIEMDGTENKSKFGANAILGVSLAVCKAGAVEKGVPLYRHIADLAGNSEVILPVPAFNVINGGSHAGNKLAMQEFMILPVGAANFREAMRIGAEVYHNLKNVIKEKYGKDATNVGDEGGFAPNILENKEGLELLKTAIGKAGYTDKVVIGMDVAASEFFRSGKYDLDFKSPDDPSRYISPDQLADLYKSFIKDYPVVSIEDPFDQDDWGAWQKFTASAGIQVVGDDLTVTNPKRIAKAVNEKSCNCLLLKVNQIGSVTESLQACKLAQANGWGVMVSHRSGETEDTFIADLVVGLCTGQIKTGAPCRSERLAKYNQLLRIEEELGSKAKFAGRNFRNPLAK

Row | Target | lysine labeling ratio R10:1
1 | ENAH (lysine site: K574) (UniProt Q8N8S7) | 5.16 (inactive)
2 | DDX5 (lysine site: K264) (UniProt P17844) | 7.01 (inactive)
3 | SUB1 (lysine site: K97) (UniProt P53999) | 6.03 (inactive)
4 | UniProt P16144 (lysine site: K151) | 1.53 (active)
5 | NECTIN3 (lysine site: K249) (UniProt Q9NQS3) | 5.88 (inactive)
6 | LRP8 (lysine site: K420) (UniProt Q14114) | 0.962 (active)
7 | UniProt Q9UKX5 (lysine site: K150) | 2.51 (inactive)
8 | MICA (lysine site: K94) (UniProt Q29983) | 2.63 (inactive)
9 | SPTBN1 (lysine site: K1884) (UniProt Q01082) | 4.5 (inactive)
10 | ENO1 (lysine site: K126) (UniProt P06733) | 3.29 (inactive)
11 | RPL14 (lysine site: K103) (UniProt P50914) | 3.31 (inactive)
12 | C3 (lysine site: K1051) (UniProt P01024) | 6.25 (inactive)
13 | UniProt P61088 (lysine site: K82) | 1.19 (active)
14 | HSPA8 (lysine site: K512) (UniProt P11142) | 7.92 (inactive)
15 | AGRN (lysine site: K1708) (UniProt O00468) | 2.99 (inactive)
16 | YBX1 (lysine site: K264) (UniProt P67809) | 4.18 (inactive)
17 | DCBLD2 (lysine site: K391) (UniProt Q96PD2) | 3.28 (inactive)

Source: the supplement of paper PMC11001985
